# Rows were chosen to be rich in hits. Some 18% of all compounds tested hit in one or more screens of this group.
# DT40 TDP1 CPT: qHTS for Inhibitors of human tyrosyl-DNA phosphodiesterase 1 (TDP1): qHTS in cells in presence of CPT | chicken DT40 Tdp1-/-;hTDP1 cells + 20 nM CPT, ATP luminescence, 48 h | Potency, µM (top dose mostly 46.2 µM), usual class: inhibitors | hit rate 12% among 420,000; further: nearly all actives have a fitted effect of over 55% in size
#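 Cell growth measured by CellTiter-Glo luminescence after a minimum 48 h, 37 C compound exposure with 20 nM CPT in Tdp1-knockout DT40 cells stably expressing hTDP1, seeded 400/well; qHTS titration format.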
# CtBP-E1A blk: qHTS Assay for Inhibitors of the CtBP/E1A Interaction; CtBP / adenovirus E1A interaction (AlphaScreen); AlphaScreen GST-E1A/His-CtBP binding, 1536-well; stronger effect = lower value; activity change, % (concentration not given with the values); hit rate 0.49% among 340,000; AID 651724, 2012; in the data active means activity change below about -65%; inconclusive means mostly about -30% to -63%
#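 Steps: dispense buffer (Tris pH 8.0, NaCl 300 mM, TCEP 1 mM, BSA, Tween 20); add 5X protein mix (GST-E1A, His-CtBP, 125 nM each); pin 23 nL compound; 2 h at 37 °C, dark; add 5X beads (50 ug/mL); 1 h; read.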
# TDP1 inh: qHTS Assay for Inhibitors of Tyrosyl-DNA Phosphodiesterase (TDP1). Potency, µM (top dose mostly 130 µM), most hits filed as inhibitors. recombinant TDP1, AlphaScreen DNA substrate cleavage. hit rate 0.28% among 350,000. Tyrosyl-DNA phosphodiesterase 1 (Homo sapiens), Q9NUW8. AID 485290, 2010; further: nearly all actives have a fitted effect of over 40% in size
#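 Compounds were preincubated with Tdp1 (1 nM final) for 15 min at room temperature before substrate (15 nM final) started a 5 min reaction; beads (10 ug/ml final) were then added for 10 min before AlphaScreen detection.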
# IL-1B inflam inh: qHTS for Inhibitors of Inflammasome Signaling: IL-1-beta AlphaLISA Primary Screen. THP-1 LPS/ATP IL-1B secretion, AlphaLISA, 16 h; stronger effect = lower value. activity change, % at 57.5 µM. hit rate 4.7% among 360,000; in the data active means activity change below about -50%; inconclusive means mostly about -30% to -49%
#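 Secreted IL-1B measured by AlphaLISA bead assay after 16 h compound exposure of THP-1 cells; compounds (final up to 57.5 uM) added 1 h before LPS (250 ng/mL) and ATP (1.25 mM) stimulation; lower signal means less secretion.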
# TDP1 cell noCPT: qHTS for Inhibitors of human tyrosyl-DNA phosphodiesterase 1 (TDP1): qHTS in cells in absence of CPT; DT40 Tdp1-/- hTDP1 cells, no CPT, ATP luminescence, 48 h; Potency, µM (series often up to 46.2 µM), usual class: inhibitors; hit rate 15% among 420,000; AID 686978, 2013; further: nearly all actives have a fitted effect of over 55% in size
#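 A cellular qHTS used chicken DT40 cells lacking endogenous Tdp1 but carrying stably transfected human TDP1. Compounds were applied without camptothecin, and cell growth kinetics were judged by ATP-dependent luminescence after ≥48 hr.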
# Six1-Eya2 blk: qHTS Assay for Inhibitors of the Six1/Eya2 Interaction; Homeobox protein SIX1 (Homo sapiens) + Protein phosphatase EYA2 (Homo sapiens), …; AlphaScreen GST-Six1/His-Eya2 binding, biochemical; stronger effect = lower value; activity change, % (concentration not given with the values); hit rate 0.56% among 360,000; in the data active means activity change below about -65%; inconclusive means mostly about -30% to -63%
#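 Homogeneous AlphaScreen proximity assay pairing GST-Six1 with His-tagged Eya2 (added as 5X mix: 250 nM and 500 nM) in 50 mM Tris pH 8.0, 300 mM NaCl, 1 mM TCEP. Glutathione donor and nickel acceptor beads; 1 h, 37 °C, dark.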
# A number is an active result; – = inactive; ? = inconclusive; · = no result given; [ ] = another dose, or the depositor's remark. Unless noted, the call rests on the fitted dose curve; in most records, active means well fitted curve in the direction sought with a large enough effect; inconclusive means small, poorly fitted or top-dose-only effect, or another doubt; inactive means no such curve, though single readings can be large; an effect the other way counts as inactive or inconclusive.
SMILES,DT40 TDP1 CPT,CtBP-E1A blk,TDP1 inh,IL-1B inflam inh,TDP1 cell noCPT,Six1-Eya2 blk
Cc1nc(NCCCn2ccnc2)c2oc3ccccc3c2n1,–,–,–,–,–,–
FC(F)(F)c1ccnc(NCc2ccc(Cl)cc2)n1,–,–,·,-55,–,–
CCOc1ccc(CCN2C(=S)N([C@@H](CC(C)C)CN3CCCC3CN3C(=S)NC[C@@H]3CC(C)C)C[C@@H]2Cc2ccc(O)cc2)cc1 (some centres not stated),18µM,–,·,?,?,–
Cc1cc(Cl)ccc1NS(=O)(=O)c1c(C(=O)N2CCC(C)CC2)c(C)n(C)c1C,?,·,–,·,16µM,·
Nc1nc(CN2CCN(c3ccccc3F)CC2)nc(Nc2ccccc2)n1,23µM,–,–,–,?,–
CCCn1cnc2cc(NCc3cccs3)ccc21,?,–,·,?,–,–
CCOc1ccccc1C1c2[nH]c3ccccc3c2C[C@H]2C(=O)N(C3CCN(Cc4ccccc4)CC3)CC(=O)N12 (some centres not stated),5.8µM,–,·,?,16.4µM,?
CC1CCCCN1S(=O)(=O)c1ccc(NC(=O)CSc2nnnn2C)cc1 (configuration not stated),–,–,–,–,–,–
O=C(COC(=O)c1ccc(O)cc1)Nc1ccc(OC(F)F)cc1,?,–,–,–,16µM,–
O=C1CCN(Cc2ccc([N+](=O)[O-])cc2)CCN1[C@H](CO)c1ccccc1,?,–,·,–,–,–
C1=Cc2ccccc2/C1=C\c1ccc(/C=C2\C=Cc3ccccc32)cc1,–,·,·,·,–,·
COc1ccc(CN2CCCC(C(=O)N3CCCC3)C2)c(OC)c1 (configuration not stated),–,–,·,–,–,–
CCN(CC)CCOC(=O)C(c1ccccc1)C1CCCCC1 (configuration not stated),?,–,–,–,?,–
COC(=O)c1ccc2nc(C(C)(C)C)c(Cc3ccc(OC)cc3C)n2c1,–,–,·,–,?,–
COc1ccc(C(=O)Nc2ccc3nc(N4CCOCC4)sc3c2)cc1OC,–,–,–,–,–,–
Cn1c(=O)c2c(nc(CN3CCN(c4ccccc4F)CC3)n2Cc2ccccc2F)n(C)c1=O,6.51µM,·,–,·,5.17µM,·
CCOc1c(Cl)cc(C(=O)N(Cc2ccc(N(C)C)cc2)Cc2ccco2)cc1Cl,23µM,·,–,·,13µM,·
CC(C)(C)c1ccc(C(=O)NC(=S)NCc2cccnc2)cc1,16.4µM,–,–,–,18.4µM,–
c1ccc(CN2CCN(Cc3c[nH]c4ccccc34)CC2)cc1,2.1µM,–,·,–,10µM,–
CC(C)c1ccc(NC(=O)Nc2csc3c2CCCC3)cc1,?,·,–,·,?,·
Cc1ccc(CN2C(=O)CSc3ccc(C(=O)NC4CC4)cc32)cc1,–,–,–[0.0935 µM],–,?,–
Cc1ccc(-c2nnc(-c3ccc(NC(=O)Cc4cccs4)cc3)o2)cc1,15µM,–,–,–,18µM,–
COCCn1c(CN2CCN(c3ccc(OC)cc3)CC2)nc2c1c(=O)n(C)c(=O)n2C,?,–,–,–,?,–
O=C(/C=C/c1ccccc1O)c1ccccc1,20.6µM,–,·,-53.5,14.6µM,–
CC1=C(C(=O)N2CCOCC2)C(c2ccc(O)cc2)NC(=S)N1 (configuration not stated),–,–,–,–,–,–
Cc1ccccc1OCC(=O)Nc1ccccc1-c1ccccc1,–,–,–,–,6.5µM,–
CCCc1cc(NC(=O)COC(=O)c2ccc(O)cc2O)n(-c2ccccc2)n1,?,·,–,–,?,–
COc1ccc(N(CC(O)Cn2c(C)nc3ccccc32)S(=O)(=O)c2ccc(C)cc2)cc1 (configuration not stated),?,–,–,–,?,–

# From PubChem BioAssay
